Compounds without any hit were thinned out: in the full panel of roughly 79,000, 15% have a hit. The source made the active and inactive calls. Cut-off read from the data, not from the text of the source: active = growth inhibition above about 70%; inactive = the rest.
Assays:
[1] = NCI Yeast Anticancer Drug Screen. Data for the rad52 strain (AID 147);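 note: 0% = growth of vehicle-treated control cultures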; settings: S. cerevisiae rad52 mutant growth inhibition, stronger effect = higher value
Method in brief: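 Read-out: growth inhibition versus vehicle-treated controls. Cells were a DNA repair-deficient yeast strain treated with compounds.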

[2] = NCI Yeast Anticancer Drug Screen. Data for the wt1 strain (AID 149);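 note: 0% = growth of vehicle-treated wt1 cultures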; settings: S. cerevisiae wt1 strain (SPY 50644) growth inhibition, stronger effect = higher value
Method in brief: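 Measured: growth of wt1 yeast under compound versus vehicle treatment, reported as inhibition.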

[3] = NCI Yeast Anticancer Drug Screen. Data for the rad50EPP+ strain (AID 151);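 note: 0% = growth of vehicle-treated control cultures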; settings: S. cerevisiae rad50 mutant strain, stronger effect = higher value
Method in brief: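 Growth inhibition read against vehicle controls in rad50EPP+ yeast, a strain altered in DNA damage repair, after compound exposure.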

[4] = NCI Yeast Anticancer Drug Screen. Data for the mgt1 strain (AID 153); settings: S. cerevisiae mgt1 mutant growth inhibition, stronger effect = higher value
Method in brief: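 mgt1 yeast grown with test compound; read-out is growth inhibition versus vehicle-treated cultures.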

[5] = NCI Yeast Anticancer Drug Screen. Data for the rad50 strain (AID 155);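 note: 0% = growth of vehicle-only cultures of the same strain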; settings: S. cerevisiae rad50 strain growth inhibition, stronger effect = higher value
Method in brief: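 Growth of the mutant yeast was measured after compound exposure and referenced to vehicle-treated cultures.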

[6] = NCI Yeast Anticancer Drug Screen. Data for the mec2-1 strain (AID 157); settings: S. cerevisiae mec2-1 strain, stronger effect = higher value
Method in brief: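 Yeast mec2-1 mutant treated with compound. Readout: growth inhibition vs vehicle controls.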

[7] = NCI Yeast Anticancer Drug Screen. Data for the rad14 strain (AID 159);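 note: 0% = growth of vehicle-treated control cultures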; settings: S. cerevisiae rad14 strain growth inhibition, stronger effect = higher value
Method in brief: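 Here, inhibition of yeast growth was measured after compound exposure, using a strain with a genetic defect in DNA damage repair and vehicle-treated cultures as the reference.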

[8] = NCI Yeast Anticancer Drug Screen. Data for the sgs1 mgt1 strain (AID 161);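 note: 0% = growth of cultures given vehicle only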; settings: S. cerevisiae sgs1 mgt1 strain, stronger effect = higher value
Method in brief: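 Genetically altered yeast, compound exposure, growth inhibition relative to vehicle.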

[9] = NCI Yeast Anticancer Drug Screen. Data for the cln2 rad14 strain (AID 165);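 note: 0% = growth equal to vehicle treated cultures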; settings: S. cerevisiae cln2 rad14 strain, stronger effect = higher value
Method in brief: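 cln2 rad14 yeast strain; compound exposure; growth inhibition read vs vehicle controls.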

[10] = NCI Yeast Anticancer Drug Screen. Data for the bub3 strain (AID 167); settings: S. cerevisiae bub3 mutant strain, stronger effect = higher value
Method in brief: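 Whole-cell yeast assay. The mutant strain was incubated with compounds, and growth inhibition was determined by comparison with vehicle-treated cells.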

[11] = NCI Yeast Anticancer Drug Screen. Data for the wt2 strain (AID 169);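 note: 0% = growth of vehicle-treated yeast cultures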; settings: S. cerevisiae wt2 strain growth inhibition, stronger effect = higher value
Method in brief: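 Read-out: growth inhibition versus vehicle-treated control cultures after compound exposure of the yeast strain.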

[12] = NCI Yeast Anticancer Drug Screen. Data for the mlh1 strain (AID 171);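 note: 0% = growth of vehicle-treated control cultures of the same strain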; settings: S. cerevisiae mlh1 strain growth inhibition, stronger effect = higher value
Method in brief: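 Read-out: growth inhibition versus vehicle controls. Strain: engineered yeast with a defined DNA repair or cell cycle defect, compound-treated.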

[13] = NCI Yeast Anticancer Drug Screen. Data for the sgs1 strain (AID 173);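 note: 0% = growth of vehicle-only control cultures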; settings: S. cerevisiae sgs1 mutant, stronger effect = higher value
Method in brief: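 Read-out: yeast growth inhibition relative to vehicle controls, following compound exposure of a strain with a defined DNA repair/cell cycle alteration.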

[14] = NCI Yeast Anticancer Drug Screen. Data for the mlh1 rad18 strain (AID 175); settings: S. cerevisiae mlh1 rad18 strain growth inhibition, stronger effect = higher value
Method in brief: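 Yeast w/ defined DNA-repair lesions; compound exposure; growth vs vehicle controls → % inhibition.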

[15] = NCI Yeast Anticancer Drug Screen. Data for the rad18 strain (AID 177); settings: S. cerevisiae rad18 mutant growth inhibition, stronger effect = higher value
Method in brief: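 Readout: growth inhibition vs vehicle controls. Cells: genetically altered yeast strain, DNA repair defect.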

[16] = NCI Yeast Anticancer Drug Screen. Data for the CLN2oe strain (AID 163);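 note: 0% = growth of vehicle-only control cultures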; settings: S. cerevisiae CLN2oe strain, stronger effect = higher value
Method in brief: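 Read-out: yeast growth inhibition, expressed relative to vehicle-only controls. The strain bears an engineered cell-cycle alteration.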

[17] = at 5.0 µM (retest, dose inferred, filed as 0.5)
[18] = at 50.0 µM (retest, dose inferred, filed as 5.0)

Measured: growth inhibition

CCC1(OC(=O)CN)C(=O)OCc2c1cc1n(c2=O)Cc2cc3ccccc3nc2-1 (stereo not drawn)
inactive: [2]; at 1.2 µM -1% | [2]; at 3.7 µM 4% | [2]; at 11.0 µM 51% | [3]; at 1.2 µM 45% | [3]; at 3.7 µM 67% | [4]; at 1.2 µM 20% | [4]; at 3.7 µM 25% | [4]; at 11.0 µM 50% | [6]; at 1.2 µM 19% | [7]; at 1.2 µM 4% | [7]; at 3.7 µM 23% | [8]; [17] 62% | [9]; [17] 49% | [10]; at 1.2 µM 9% | [10]; at 3.7 µM 13% | [10]; [17] 8% | [10]; at 11.0 µM 44% | [11]; at 1.2 µM 0% | [11]; at 3.7 µM 4% | [11]; at 11.0 µM 67% | [12]; at 1.2 µM 3% | [12]; at 3.7 µM 15% | [13]; at 1.2 µM 8% | [13]; at 3.7 µM 38% | [14]; [17] 42% | [14]; [18] -13% | [15]; at 1.2 µM 31% | [15]; at 3.7 µM 33% | [15]; at 11.0 µM 58%
active: [1]; at 1.2 µM 93% | [1]; at 3.7 µM 95% | [1]; at 11.0 µM 96% | [1]; at 33.0 µM 97% | [1]; at 100.0 µM 97% | [2]; at 33.0 µM 88% | [2]; at 100.0 µM 94% | [3]; at 11.0 µM 85% | [3]; at 33.0 µM 92% | [3]; at 100.0 µM 93% | [4]; at 33.0 µM 80% | [4]; at 100.0 µM 91% | [5]; at 1.2 µM 94% | [5]; at 3.7 µM 96% | [5]; [17] 97% | [5]; at 11.0 µM 97% | [5]; at 33.0 µM 97% | [5]; [18] 97% | [5]; at 50.0 µM 98% | [5]; at 100.0 µM 97% | [6]; at 3.7 µM 82% | [6]; [17] 84% | [6]; at 11.0 µM 96% | [6]; at 33.0 µM 97% | [6]; [18] 95% | [6]; at 50.0 µM 99% | [6]; at 100.0 µM 98% | [7]; at 11.0 µM 76% | [7]; at 33.0 µM 93% | [7]; at 100.0 µM 96% | [8]; [18] 96% | [8]; at 50.0 µM 94% | [9]; [18] 92% | [9]; at 50.0 µM 89.2% | [10]; at 33.0 µM 79% | [10]; [18] 94% | [10]; at 50.0 µM 96.9% | [10]; at 100.0 µM 92% | [11]; at 33.0 µM 90% | [11]; at 100.0 µM 95% | [12]; at 11.0 µM 70% | [12]; at 33.0 µM 93% | [12]; at 100.0 µM 96% | [13]; at 11.0 µM 85% | [13]; at 33.0 µM 94% | [13]; at 100.0 µM 95% | [14]; at 50.0 µM 97.3% | [15]; at 33.0 µM 80% | [15]; at 100.0 µM 89%

O=[N+]([O-])c1ccc(-n2nc3ccc4c(no[n+]4[O-])c3[n+]2[O-])c([N+](=O)[O-])c1
active: [5]; [18] 98% | [6]; [18] 98% | [8]; [18] 97% | [8]; at 50.0 µM 70.5% | [9]; [18] 97% | [10]; [18] 96%
inactive: [1]; at 1.2 µM 0% | [1]; at 3.7 µM 1% | [1]; at 11.0 µM 2% | [1]; at 33.0 µM 4% | [1]; at 100.0 µM 6% | [2]; at 1.2 µM -2% | [2]; at 3.7 µM -2% | [2]; at 11.0 µM -2% | [2]; at 33.0 µM 0% | [2]; at 100.0 µM 3% | [3]; at 1.2 µM 3% | [3]; at 3.7 µM 8% | [3]; at 11.0 µM 13% | [3]; at 33.0 µM 26% | [3]; at 100.0 µM 24% | [4]; at 1.2 µM -4% | [4]; at 3.7 µM -3% | [4]; at 11.0 µM 5% | [4]; at 33.0 µM -3% | [4]; at 100.0 µM -2% | [5]; at 1.2 µM -1% | [5]; at 3.7 µM 1% | [5]; [17] 20% | [5]; at 11.0 µM -5% | [5]; at 33.0 µM 6% | [5]; at 50.0 µM 30.4% | [5]; at 100.0 µM 4% | [6]; at 1.2 µM 3% | [6]; at 3.7 µM 0% | [6]; [17] 23% | [6]; at 11.0 µM 2% | [6]; at 33.0 µM 3% | [6]; at 50.0 µM 9.9% | [6]; at 100.0 µM 2% | [7]; at 1.2 µM -3% | [7]; at 3.7 µM -1% | [7]; at 11.0 µM 7% | [7]; at 33.0 µM 8% | [7]; at 100.0 µM 8% | [8]; [17] 16% | [16]; at 1.2 µM -1% | [16]; at 3.7 µM -5% | [16]; at 11.0 µM -6% | [16]; at 33.0 µM -2% | [16]; at 100.0 µM 2% | [9]; [17] 44% | [9]; at 50.0 µM 9.9% | [10]; at 1.2 µM -3% | [10]; at 3.7 µM 1% | [10]; [17] -14% | [10]; at 11.0 µM 10% | [10]; at 33.0 µM 8% | [10]; at 50.0 µM 66.7% | [10]; at 100.0 µM 9% | [12]; at 1.2 µM 0% | [12]; at 3.7 µM -4% | [12]; at 11.0 µM -3% | [12]; at 33.0 µM 1% | [12]; at 100.0 µM -5% | [13]; at 1.2 µM -1% | [13]; at 3.7 µM 1% | [13]; at 11.0 µM 3% | [13]; at 33.0 µM 4% | [13]; at 100.0 µM 6% | [15]; at 1.2 µM -1% | [15]; at 3.7 µM 4% | [15]; at 11.0 µM 7% | [15]; at 33.0 µM 1% | [15]; at 100.0 µM 19%

Reference: PubChem BioAssay (NCI)
